# Screening data (PubChem BioAssay)
# Most compounds without a hit are left out; they make up all but 2.1% or so of the library.
# TDP-43 yeast inh: rescues yeast growth from TDP-43 toxicity. TDP-43 expressing yeast growth rescue, BacTiter-Glo, 24 h. Potency, µM (top dose mostly 46.1 µM), for the others: at the highest dose growth rescue (activation), actives largely listed as activators. actives 1.8% (n = 410,000). AID 652104; note: % of control where 0% means no effect; nearly all actives have a fitted effect of over 50% in size
#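 Yeast cells expressing TDP-43 under galactose induction are exposed to compounds for 24 hr at 30 deg C. BacTiter-Glo luminescence measures growth, so protective compounds score as activators.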
# FUS suppressor: FUS proteinopathy suppression in yeast; S. cerevisiae FUS-expressing, growth rescue, OD600, 24 h; Potency, µM (titrated, usually from 76.6 µM), hits mostly activators; actives 0.24% (n = 390,000); AID 1347120;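 note: plate controls were DMSO vehicle for no effect and reference control for full effect; nearly all actives have a fitted effect of over 55% in size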
#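 Toxicity suppression screen in FUS-yeast. Cells induced with 2% galactose, starting OD 0.005, treated 24hr at 30C with compounds at multiple final concentrations; growth by OD600.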
# aSyn rescue: alpha-synuclein toxicity inhibition in yeast. Yeast expressing alpha-synuclein, growth rescue, BacTiter-Glo, 24 h. Potency, µM (doses to about 46.1 µM), inactives show at the highest dose growth rescue (activation), hits mostly activators. actives 0.14% (n = 370,000). AID 652106; note: % of control where 0% means no effect; nearly all actives have a fitted effect of over 65% in size
#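 Readout is rescue of growth in alpha-synuclein-expressing yeast, so inhibitors of toxicity appear as activators. Growth after 24 hr at 30 deg C in galactose medium is quantified by luminescence.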
# PTAP TSG101 blk: blocks PTAP/TSG101 interaction to inhibit HIV-1 budding | Q99816 | 340,000 tested, under 10 active | Fluorescence polarization, FITC-PTAP peptide / Tsg101 binding | Potency, µM (series often up to 115 µM), for inactives: top-dose activity change, negative = inhibition, hits mostly inhibitors; active = well fitted inhibition curve with a large enough effect in the main read-out, with a control signal flat, not every such curve was filed as active; inconclusive = small, poorly fitted or top-dose-only effect, or effect the other way, or a change in a side signal; inactive = no such curve, though single readings can be large or run the other way; note: % of control where 0% means no effect
# Target sequence (Q99816 whole entry, looked up): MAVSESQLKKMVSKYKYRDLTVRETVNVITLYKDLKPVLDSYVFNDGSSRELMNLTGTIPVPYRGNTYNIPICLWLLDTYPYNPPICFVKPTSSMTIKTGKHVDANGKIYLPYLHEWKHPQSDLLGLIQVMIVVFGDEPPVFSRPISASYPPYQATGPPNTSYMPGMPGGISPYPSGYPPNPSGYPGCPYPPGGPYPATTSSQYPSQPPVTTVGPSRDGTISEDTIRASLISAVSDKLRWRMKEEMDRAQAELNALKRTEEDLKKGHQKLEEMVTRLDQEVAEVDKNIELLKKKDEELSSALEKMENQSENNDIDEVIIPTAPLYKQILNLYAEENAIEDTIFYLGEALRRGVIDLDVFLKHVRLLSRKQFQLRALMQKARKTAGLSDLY
#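 Fluorescence anisotropy tracks displacement of a FITC-tagged PTAP peptide (50 nM) from the Tsg101 binding domain (10 uM), following a 20 min room-temperature incubation at pH 7.5.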
# Abeta yeast res: compounds reversing amyloid beta toxicity in yeast. Potency, µM (highest dose often 46.1 µM), most hits filed as activators. actives 0.063% (n = 410,000). yeast expressing A-beta42, growth rescue, OD600, 48 h; response scale: 0% DMSO, 100% iron-clioquinol control; note: nearly all actives have a fitted effect of over 55% in size
#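 Yeast A-beta toxicity model in growth medium with pinned compounds, 48 h at 30 C; growth read as absorbance at 600 nm. Normalized to FeCl3/clioquinol equimolar mix (positive) and DMSO (negative).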
# Numbers without * were called inactive; i = inactive; ? = inconclusive; · = no result given; [ ] = remark or other dose. Unless noted, calls come from the whole dose curve; as a rule, active = well fitted curve in the direction sought with a large enough effect; inconclusive = small, poorly fitted or top-dose-only effect, or another doubt; inactive = no such curve, though single readings can be large; an effect the other way counts as inactive or inconclusive. Potency is the fitted concentration of half-maximal effect.
SMILES,TDP-43 yeast inh,FUS suppressor,aSyn rescue,PTAP TSG101 blk,Abeta yeast res
N/C(=C\c1ccccc1)c1ccncc1,·,·,0%,·,·
Cc1csc(NC(=O)c2ccc(Cn3nc(C)c(Br)c3C)o2)n1,?,i,-54%,-5%,i
CC(=O)Nc1sc2c(c1-c1nc3ccccc3s1)CCN(C(C)C)CC2,·,i,·,·,·
COc1ccc(C(NC(=O)COc2ccc(C#N)cc2)c2ccc(OC)cc2)cc1,·,·,-12%,·,·
CCCCNC(=O)C1C(c2ccccc2)=Nc2ccccc2N1C(=O)c1ccc(C(F)(F)F)cc1 (centres undefined),9%,?,-19%,·,i
O=C(NC(=S)NCc1ccc(F)cc1)c1ccccc1,22µM*,·,-5%,0%,i
O=C(Nc1nnc([C@@H]2C[C@H](O)[C@@H](CO)O2)s1)c1ccc(Oc2ccccc2)cc1,0%,i,1%,·,i
COc1ccccc1NC(=O)CSc1nccc(-c2ccco2)n1,16µM*,i,27%,-5%,i
Cc1ccc(Cl)cc1NC(=O)COC(=O)CC1CCCCC1,13µM*,i,4%,-2%,?
Cc1cc(C)c(NC(=O)/C=C\C(=O)O)c(Cl)c1,13µM*,i,2%,1%,i
Cc1ccc(C2=CC(c3ccccc3)n3ncnc3N2)cc1 (centres undefined),13µM*,i,8%,-5%,i
CCCCn1c(-c2csc3ccccc23)n[nH]c1=S,?,·,6%,-4%,i
CCc1c(C)sc(NC(=S)Nc2cccnc2)c1C(=O)OC,25µM*,i,-3%,-2%,i
O=C(NCc1cccc2ccccc12)c1cccs1,13µM*,i,3%,-5%,i
Cc1ccc(C(c2nc3ccccc3[nH]2)n2c(-c3ccccc3)nc3ccccc32)cc1 (centres undefined),18%,i,-1%,·,i
Cc1ccc(C2C=C(c3ccc4c(c3)OCO4)Nc3ncnn32)cc1 (centres undefined),13µM*,i,10%,-2%,i
NC(=S)NN=C1CCCCCCCCCC1,14µM*,·,14%,-2%,i
CCCC1CCC2(CCCN2CCOC(=O)Nc2ccccc2C)CC1 (centres undefined),·,i,·,·,·
CCOC(=O)c1[nH]c2ccccc2c1NC(=O)c1ccccc1OC,25µM*,i,·,·,i
CCN(C(=O)c1cc2c(s1)-c1ccccc1OC2)c1cc(Cl)ccc1OC,12%[9.22 µM],?,·,·,i
CCOC(=O)c1c(C(C)(C)C)oc2ccc(O)cc12,18µM*,i,10%,-3%,i
CCOC(=O)c1c(C)sc2c1N(C(=O)CCl)c1cc(Cl)ccc1S2,20µM*,·,2%,1%,i
CC(C)(C)NC(=O)Cn1cc(S(=O)(=O)Cc2ccccc2Cl)c2ccccc21,12%,i,·,·,i
COc1ccc2c(c1)-c1ccccc1S(=O)(=O)N2C,11µM*,i,-6%,-7%,i
CN(CC(=O)Nc1ccccc1Cl)C(=O)c1cc2c(s1)CCCCC2,-3%,i,-3%,-5%,i
SMILES,TDP-43 yeast inh,FUS suppressor,aSyn rescue,PTAP TSG101 blk,Abeta yeast res
COc1ccc(C(=O)c2ccc(Cl)cc2)cc1,-9%,i,-13%,0%,i
O=C(NCc1ccccn1)C1Nc2ccc(OC(F)(F)F)cc2C2C=CCC12 (centres undefined),18µM*,i,-3%,3%,i
Oc1ccc(Cl)cc1C1C=C(c2ccc3c(c2)OCO3)NC(c2cc(Br)ccc2F)N1 (centres undefined),·,·,-24%,·,·
O=C(Nc1ccc2c(c1)OCCO2)C(C1CC1)N1CCN(c2ccc(C(F)(F)F)cn2)CC1 (centres undefined),?,i,6%,·,i
O=C(NCc1ccccc1)c1ccc(CSc2nc3cccnc3n2Cc2cccc(F)c2)cc1,6%,i,·,·,i
CCOc1ccc(C(=O)NCC(=O)OCc2c(F)cccc2Cl)cc1OCC,-9%,i,0%,-1%,i
O=C(c1ccccc1)c1ccc(N2CCN(C(=O)c3ccc(F)cc3F)CC2)c(F)c1,22µM*,?,6%,·,i
CN(CC(=O)Nc1ccc(Cl)c(C(F)(F)F)c1)C(=O)c1ccc(N2CCOCC2)c([N+](=O)[O-])c1,-22%,32µM*,3%,-12%,i
COC(=O)c1ccc(COC(=O)CNC(=O)c2cccs2)cc1,10%,i,8%,-4%,i
Cc1cc(NC(=O)COc2ccc(Cl)cc2Cl)n(-c2ccccc2)n1,17%,i,3%,-1%,i
CCCn1c2ccccc2c2cnn(CC(=O)NCCOC)c(=O)c21,-2%,i,3.5µM*,-5%,i
CCc1ccccc1NC(=O)C1CCCN(S(=O)(=O)c2ccc3c(c2)CC(C)N3C(C)=O)C1 (centres undefined),-15%,i,1%,0%,i
CC(C)N(Cc1ccccc1)C(=S)NC(=O)C1(C)CC1(Cl)Cl (centres undefined),35µM*,i,0%,-2%,?
O=S(=O)(NCc1ccccc1)c1ccc(Br)s1,11µM*,i,10%,-5%,i
CO/N=C/c1ccc(Sc2ccccc2)c([N+](=O)[O-])c1,2%,i,-8%,-2%,i
COc1cc(SC)ccc1C(=O)NCCOc1ccc(Cl)cc1,18µM*,·,0%,-4%,i
Cc1nc(-c2ccccn2)nc(SCC(=O)c2ccc(F)cc2)c1Cl,11µM*,i,?,-2%,i
Cc1cc(C)c2cc(CN(CCN3CCCC3)C(=O)Nc3ccc(F)cc3)c(=O)[nH]c2c1,3%,?,-2%,-1%,i
CCOc1ccc(N(CC)S(=O)(=O)N2CCCC(C(=O)NCc3ccccc3OCC)C2)cc1 (centres undefined),20%,i,·,·,i
CN(CCc1ccccc1)C(c1ccnc2ccccc12)c1nnnn1-c1ccc2c(c1)OCCO2 (centres undefined),35µM*,?,1%,·,i
COc1ccc(N/N=C(/Oc2ccc([N+](=O)[O-])cc2)C(C)=O)cc1,?,i,6%,-5%,i
S=C(NCC1CCCO1)c1ccc(Br)cc1 (centres undefined),11µM*,i,-8%,3%,i
CC1Nc2ncnc(N3CCc4ccccc4C3)c2N(Cc2ccc(Cl)cc2)C1=O (centres undefined),24%,i,-2%,10%,i
Cc1ccc(-c2onc(C)c2C)cc1S(=O)(=O)NCc1ccco1,?,i,·,·,i
COCCn1c(SCc2ccc(F)cc2)nc2ccccc2c1=O,18µM*,i,9%,-1%,i
Cc1nc(-c2ccccc2)sc1-c1ccn[nH]1,14µM*,i,-20%,-2%,i
